In the library only some 7.9% were active in any assay of this set; here they are far more common.
KB-V1 cytotox = kills drug-selected multidrug resistant KB-V1 cells | KB-V1 MDR cells viability, CellTiter-Glo, 72 h | Potency, µM (titrated, usually from 46.1 µM), hits mostly cytotoxic | 400,000 tested, 3.4% active; further: on the % scale 0 is the no-effect control and ±100 the full control effect; nearly all actives have a fitted effect of over 60% in size
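Potencies derive from concentration-effect curves fitted to normalized luminescence (CellTiter-Glo) of KB-V1 cells treated for 72 h at 37 degrees C in phenol-red-free DMEM containing 10% FBS.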
HT1080 IDH1KD tx = toxicity to HT-1080 IDH1 knockdown cells (counter line); HT-1080 IDH1 knockdown viability, ATP luminescence, 48 h; Potency, µM (doses to about 46.1 µM), inactives show at the top dose activity, negative = toxicity, hits mostly cytotoxic; 360,000 tested, 2% active;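 further: 0% = DMSO wells and -100% = cell-free medium wells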
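Luminescent ATP read-out (CellTiter-Glo, 10 min at room temperature) after 48 h compound exposure at 37 °C gave viability of IDH1-knockdown HT-1080 cells. Activity was normalised to DMSO and cell-free wells, then fitted as concentration-response curves.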
KB-3-1 cytotox = kills parental KB-3-1 adenocarcinoma cells | Potency, µM (doses to about 46.1 µM), usual class: cytotoxic | 400,000 tested, 1.4% active | KB-3-1 viability, CellTiter-Glo ATP luminescence, 72 h; further: on the % scale 0 is the no-effect control and ±100 the full control effect; nearly all actives have a fitted effect of over 60% in size
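KB-3-1 parental drug-naive adenocarcinoma cells in DMEM/10% FBS, incubated 72 h at 37 C with pin-transferred compounds across a concentration series. Viability by CellTiter-Glo luminescence; concentration-response curves fitted after normalization.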
SW480 rereplic = DNA re-replication induction in SW480 cells | SW480 DNA re-replication, Hoechst DNA content imaging, 48 h | 340,000 tested, 1.8% active | Potency, µM (titrated, usually from 46.1 µM), inactives show at the top dose re-replication activation, most hits filed as activators; further: % of control where 0% means no effect; nearly all actives have a fitted effect of over 55% in size
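SW480 cells exposed to compounds for 48 hr at 37 C, 5% CO2, then Hoechst-stained 40 min. Nuclear DNA content imaged by fluorescence scanning (405 nm excitation, 500-530 nm emission); re-replication scored as increased high-intensity nuclei.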
MCF10A rereplic = inducers of DNA re-replication in MCF 10A breast cells; Potency, µM (top dose mostly 46.1 µM), for inactives: at the top dose activity, positive = re-replication, usual class: activators; AID 624296; MCF 10A DNA re-replication, Hoechst nuclear intensity, 48 h; 350,000 tested, 2.9% active; further: % of control where 0% means no effect; nearly all actives have a fitted effect of over 50% in size
HT1080NT lethal = kills 2HG-producing HT-1080-NT fibrosarcoma cells; HT-1080-NT fibrosarcoma viability, CellTiter-Glo ATP luminescence, 48 h; Potency, µM (doses to about 46.1 µM), without a hit: at the top dose activity, negative = less viability, actives largely listed as cytotoxic; 360,000 tested, 1.6% active;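 further: NT is the 2HG producing partner of a matched IDH1 knockdown line; 0% = DMSO-treated cells and -100% = media-only wells without cells; nearly all actives have a fitted effect of over 55% in size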
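Fibrosarcoma NT cells, 750 per well in 5% FBS RPMI, were exposed to compound for 48 hours. Viability: CellTiter-Glo luminescence.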
* hit, by the source's call; i = inactive; ? = inconclusive; . = no result given; [ ] = another dose, or the depositor's remark. The call rests on the fitted dose curve; in most records, active means well fitted curve in the direction sought with a large enough effect; inconclusive means small, poorly fitted or top-dose-only effect, or another doubt; inactive means no such curve, though single readings can be large; an effect the other way counts as inactive or inconclusive. Potency means the concentration at half of the fitted maximal effect.

SMILES	KB-V1 cytotox	HT1080 IDH1KD tx	KB-3-1 cytotox	SW480 rereplic	MCF10A rereplic	HT1080NT lethal
CCc1ccc2nc(N(CCN(CC)CC)C(=O)c3ccco3)sc2c1	i	.	i	.	.	.
CCOc1cc(CNCc2cccs2)cc(Br)c1OCC	i	?	?	?	27%	?
Cc1nn(C)c2c1c(C(F)(F)F)cc(=O)n2CC(=O)NC(C)(C)C	i	.	i	.	.	.
COc1ccc(CN(C)C(=O)C2CSC3(C)CCC(=O)N23)c(OC)c1 (stereo not given)	i	-4%	i	.	.	-5%
O=C(/C=C1\OCc2ccccc21)c1ccccc1	i	0%	i	.	.	0%
COc1ccc(/C=C/C(=O)N2CCCc3ccccc32)cc1	13µM*	15%	i	?	?	16%
Cc1cccc2sc(NC(=O)C3c4ccccc4Oc4ccccc43)nc12	?	?	i	?	6.5µM*	-25%[9.24 µM]
CCCCn1cnc2c(c(-c3ccccc3)c(-c3ccccc3)n2Cc2ccco2)c1=N	i	-16%	i	-10%	6%	-20%
Cc1cc(C)c2nc(Cl)c(CN(Cc3ccco3)C(=O)Nc3ccccc3C)cc2c1	i	5.6µM*	i	?	?	5µM*
Cc1sc2nc(CSCC(=O)Nc3ccccc3C#N)[nH]c(=O)c2c1C	21µM*	1%	i	7%	21%	0%
O=C(NC(=S)Nc1cccc(Cl)c1N1CCCCC1)c1cccs1	?	10µM*	?	?	3.3µM*	3.5µM*
Cc1cc(C)n(NC(=S)NC2CCCC2)c(=O)c1C#N	i	-3%	i	?	23µM*	-4%
Clc1ccc(-c2noc(-c3cccnc3N3CCN(c4ccccc4)CC3)n2)cc1	i	.	i	.	.	.
CCOC(=O)C(=Cc1cc(=O)c(OC)co1)C(=O)OCC	?	18µM*	4.6µM*	?	1.6µM*	12µM*
Cc1cc(C)c(S(=O)(=O)N2CCCCC2CCNC(=O)C(=O)NCc2cccnc2)c(C)c1 (stereo not given)	8.2µM*	8%	i	-6%	5%	0%
Cc1ccc2cccc(NC(=O)c3cccc4c(Br)cccc34)c2n1	i	.	?	.	.	.
O=c1c(Cl)c(Cl)cnn1Cc1nnc(-c2ccc(Cl)cc2)o1	i	8.2µM*	?	3.7µM*	5.8µM*	16µM*
O=C(C1CC1)N(CCc1ccccc1)Cc1nc2ccccc2c(=O)[nH]1	16µM*	-5%	i	-8%	-1%	-2%
CN(C)c1ccc(C(CNS(=O)(=O)c2ccc(Cl)cc2)N2CCOCC2)cc1 (stereo not given)	i	.	i	.	.	.
CCCCCCCCN1[C@@H](CC(=O)OC)c2ccc(/C=C/C(=O)OC)cc2S1(=O)=O	i	.	i	.	.	.
O=C(Nc1ccc(Cn2cccn2)cc1)c1ccc(COc2ccccc2Br)cc1	18µM*	?	9.2µM*	?	?	?
Cc1ccc(C)c(S(=O)(=O)N2CCN(C(=O)Cc3sc(C)nc3-c3ccc(F)cc3)CC2)c1	23µM*	-5%	?	2%	42%	-6%
CCCCNC(=O)c1ccc2c(c1)ncn2C1CCCCC1	i	4%	i	-8%	3%	10%
COc1ccc(CNC(=O)Cn2ncc3c([nH]c4ccccc43)c2=O)cc1	i	.	i	.	.	.
COc1ccccc1CNC(=O)Nc1nnc(-c2ccncc2)s1	i	.	?	.	.	.
SMILES	KB-V1 cytotox	HT1080 IDH1KD tx	KB-3-1 cytotox	SW480 rereplic	MCF10A rereplic	HT1080NT lethal
COc1cccc(C2=NOC(C(=O)Nc3cc(C)nn3-c3ccccc3)C2)c1OC (stereo not given)	?	-28%	?	16%	3%	?
C=CC[n+]1c(-c2ccc(Cl)cc2Cl)csc1Nc1ccc(NC(C)=O)cc1	i	18µM*	?	23µM*	?	?
CC(=O)Oc1c(C)c(OC(C)=O)c2c(c1C(C)=O)OC1CC(=O)C(C(C)=O)=C(O)C21C (stereo not given)	?	-22%	i	-19%	10%	-11%
O=c1[nH][nH]c(-c2ccccc2O)c1C(C[N+](=O)[O-])c1ccc(Br)cc1 (stereo not given)	i	-11%	i	?	?	-6%
COc1cc2nc(N3CCCN(C)CC3)nc(NC3CCN(C)CC3)c2cc1OC	.	-11%	.	.	.	-9%
Cc1csc(/C(C#N)=N/O)n1	?	6%	i	-8%	-2%	-1%
CN(C(=O)CCCN1C(=O)c2ccccc2C1=O)C1CCCCC1	12µM*	19%	i	-5%	4%	20%
O=C(NNC(=S)Nc1cccc(C(F)(F)F)c1)c1ccc(Cl)cc1Cl	18µM*	?	?	?	13µM*	?
Cn1c2c(c(=O)n(C)c1=O)C(C(F)(F)F)(C(F)(F)F)N=C(c1ccc(Cl)cc1)N2	2.3µM*	7.3µM*	2.3µM*	13%	?	?
COc1ccc2cc(C(c3nnnn3CCc3ccccc3)N3CCCC(C)C3)c(=O)[nH]c2c1 (stereo not given)	18µM*	-2%	i	9%	-37%	1%
CCN(CC)c1ccc(/C=C/c2ccc3ccc(OC)cc3[n+]2CC)cc1	i	?	?	-18%	1%	?
COC(=O)c1ccccc1NC(=O)C1=CC(c2ccc3c(c2)OCO3)=NS(=O)(=O)N1C	i	.	i	.	.	.
COc1ccccc1C(=O)Nc1ccc(N2CCN(C(C)=O)CC2)cc1	i	-1%	i	-16%	-28%	-1%
CCc1ccc(NC(=O)CN2C(=O)c3cccc4cccc2c34)cc1	i	.	i	.	.	.
Cc1ccc(S(=O)(=O)Nc2ccccc2C(=O)Nc2nc(-c3ccc(F)cc3)cs2)cc1	2.6µM*	?	12µM*	?	5.8µM*	?
CCOc1ccc(C(C(=O)NC2CCCC2)N(Cc2ccccc2)C(=O)c2nsc(Cl)c2Cl)cc1 (stereo not given)	?	-27%	21µM*	?	13%	?
Cc1sc2ncnc(N(C)Cc3ccco3)c2c1C	?	-16%	i	-1%	-7%	-16%
CN1C(=O)/C(=C\c2ccccc2OCc2ccccc2)SC1=S	i	0%	i	-2%	1%	0%

Assay outcomes (PubChem)
